This passage reports NADPH fluorescence slope results from PubChem BioAssay.

Unmarked numbers belong to inactive results. Calls of active or inactive are those of the source.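 The calls were made as follows: active = NADPH fluorescence slope more negative than the mean of all samples by about 3 SD, 99.7% confidence; inactive = the rest.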

Chain of Voltage-gated potassium channel subunit beta-2 (Rattus norvegicus) (P62483 whole entry, looked up): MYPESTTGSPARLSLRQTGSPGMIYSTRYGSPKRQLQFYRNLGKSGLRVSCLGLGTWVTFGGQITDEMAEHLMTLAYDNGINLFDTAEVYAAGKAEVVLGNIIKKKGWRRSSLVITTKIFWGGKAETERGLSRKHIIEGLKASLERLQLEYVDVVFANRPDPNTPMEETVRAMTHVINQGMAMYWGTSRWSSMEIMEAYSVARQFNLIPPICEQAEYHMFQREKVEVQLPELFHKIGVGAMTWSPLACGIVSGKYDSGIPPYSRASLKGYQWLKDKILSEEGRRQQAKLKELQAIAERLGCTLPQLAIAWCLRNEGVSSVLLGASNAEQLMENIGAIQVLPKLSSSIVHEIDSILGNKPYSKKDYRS

This experiment has as its target Voltage-gated potassium channel subunit beta-2 (Rattus norvegicus) (UniProt P62483). The experiment is described as follows: enhancers of rat Kvbeta2 NADPH turnover – biochemical, NADPH fluorescence, primary screen (AID 623).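 Also: fluorescence intensity change per second fitted from 20 to 320 s.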 As to conditions: Recombinant KvBeta, NADPH fluorescence decrease slope, 10 min; at 10 µM; active compounds read low.
For `O=C1CCCC(O)=C1C=Nc1ccc2c(c1)oc1ccccc12`, the NADPH fluorescence slope was 1.4e-05.
With `CCOC(=O)c1ccc(N(CC(=O)NC2CCCC2)C(=O)CNC(=O)c2ccco2)cc1`, the NADPH fluorescence slope is -5.1e-05.
Turning to `COc1cc(NS(=O)(=O)N2CCCC2)cc(OC)c1OC`, the NADPH fluorescence slope was -1.9e-05.
As for `CCOc1ccc(N2CC(C(=O)NCCc3ccc(OC)c(OC)c3)CC2=O)cc1` (stereo not given), the figure is -3.5e-05; as for `Cn1c(=O)c(C(=O)Nc2cccnc2)c(O)c2ccccc21`, -4.8e-05; as for `COCCNC(=O)C(c1ccc(C)o1)N(Cc1ccc(OC)cc1)C(=O)Cn1nnc2ccccc21` (stereo not given), -1.9e-05.
With `O=C(c1cc2cc(Cl)cc(Cl)c2oc1=O)N1CCOCC1`, the NADPH fluorescence slope was -6.7e-05.
As for `COc1ccc2nc(N3CCC(C)CC3)c(C#N)cc2c1`, the figure is -9e-06; as for `C/C(=C\c1ccco1)C1C(C#N)=C(N)OC2=C1C(=O)CC(C)(C)C2` (stereo not given), -6.3e-05; as for `CCOC(=O)c1c(C)[nH]c(C)c1C(=O)COC(=O)CNC(=O)c1ccc(OCC)cc1`, 2.3e-05.
Regarding `CCCCNC(=O)Cn1c(=O)n(C)c2ccccc21`, the NADPH fluorescence slope is -6.8e-06.
With `c1ccc(OCc2nc3ccccc3[nH]2)cc1`, the NADPH fluorescence slope is -5.8e-05.
On to `O=C(CSc1nc2ccccc2s1)N1CCN(C(=O)c2ccco2)CC1`, for which the NADPH fluorescence slope was 9e-06.
As for `CCCSc1nc(N)c(C#N)c(-c2ccc(C)cc2)c1C#N`, the figure is -6.2e-05.
On to `CN(C(=O)Cn1c(=O)n(CCCCC(=O)NC2CCCC2)c(=O)c2ccccc21)C1CCCCC1`, for which the NADPH fluorescence slope is 1.3e-07.
As for `CC1(C)CNC(=O)CC(C)(C)N1O`, the figure is -6.2e-06; as for `COc1ccc(Cl)cc1Nc1nc(NCCO)nc(N2CCCC2)n1`, -2.1e-05; as for `CCOC(=O)c1ccc(S(=O)(=O)Nc2cc(C(C)(C)C)no2)cc1`, 5.6e-06.
With `CCCCCCn1c(SCC(=O)OC)nc2c1c(=O)[nH]c(=O)n2C`, the NADPH fluorescence slope was -5.2e-05.
Take `COc1ccc(CCNC(=O)CSCc2n[nH]c(=O)[nH]2)cc1OC`: the NADPH fluorescence slope is -3.9e-05.
Consider `COc1ccc(-c2nc3c(c(SCC(=O)N4CCOCC4)n2)COC(C)(C)C3)cc1`, for which the NADPH fluorescence slope is 1.1e-05.
On to `CN1CCN(CC(=O)N2c3ccccc3C(C)(c3ccccc3)CC2(C)C)CC1` (stereo not given), for which the NADPH fluorescence slope was -6.8e-07.
As for `CCN(CC)CCOc1cccc(C(C)C)c1`, the NADPH fluorescence slope was -7.6e-05.
Take `O=C(CN1C(=O)CC(c2ccco2)Sc2ccccc21)Nc1ccccc1F` (stereo not given): the NADPH fluorescence slope was 1.9e-05.
As to `COCCN(CC(=O)NCc1ccccc1)C(=O)CCC(=O)Nc1ccccn1`, the NADPH fluorescence slope was -2.7e-05.
As for `CCCCc1cc(=O)oc2cc(OCC(=O)N(CC)CC)c(Cl)cc12`, the figure is 7.2e-08.
`CC(=O)Nc1cccc(NC(=O)c2oc3ccccc3c2C)c1`: the NADPH fluorescence slope was 1.6e-05.
As for `CCN(CC)CCCn1c(=S)[nH]c2cc(Cl)ccc2c1=O`, the figure is -0.000206 (active).
Regarding `CCn1c(SCC(=O)c2ccc(OC)cc2)nnc1C(C)NC(=O)c1ccc(OC)cc1` (stereo not given), the NADPH fluorescence slope is 2.1e-05.
Take `CCCCOC(=O)CN1C(=O)c2ccc(C(=O)OCCCC)cc2C1=O`: the NADPH fluorescence slope was -2.2e-05.
Consider `CC(C)CCNC(=O)C(c1cccs1)N(CC1CCCO1)C(=O)Cn1nnc2ccccc21` (stereo not given), for which the NADPH fluorescence slope is -5.1e-05.
Regarding `O=C(CNC(=O)c1ccccc1C(=O)O)c1ccccc1`, the NADPH fluorescence slope is 1.4e-05.
As for `CS(=O)(=O)N1CCCC(C(=O)N2CCOCC2)C1` (stereo not given), the NADPH fluorescence slope is 6.2e-06.
In the case of `Cc1ccc(NC(=O)C2CCCN2S(=O)(=O)c2cccc3cccnc23)cc1F` (stereo not given), the NADPH fluorescence slope is -3.9e-05.
For `Cc1cc(C(=O)NCCCN2CCOCC2)n(-c2ccccc2)n1`, the NADPH fluorescence slope was -2.1e-05.
For the molecule `CCc1nn(CC(=O)N2CCN(Cc3ccc4c(c3)OCO4)CC2)c(=O)c2cc3occc3n12`, the NADPH fluorescence slope was -1.6e-05.
As for `Cc1ccc2c(c1)nnn2C1CCN(C(=O)NC23CC4CC(CC(C4)C2)C3)CC1`, the NADPH fluorescence slope is -4e-05.
As to `CCN(CC)CCOC(=O)c1c(C)oc2ccc(O)cc12`, the NADPH fluorescence slope was -8e-05.
On to `Cc1onc(-c2ccccc2Cl)c1C(=O)NCc1cccnc1`, for which the NADPH fluorescence slope was 1.3e-05.
Regarding `COc1cccc(NC(=O)c2ccco2)c1`, the NADPH fluorescence slope was 6.1e-06.
